Source: PubChem (National Center for Advancing Translational Sciences (NCATS))
IL2 activator: qHTS of IL-2 Activators; IL-2 activation reporter assay, cell-based qHTS; stimulated with anti-CD3/CD4/CD28 beads; in transgenic mouse T cells; activation, % (series mostly up to about 46 µM); hit rate 0.065% among 360,000; AID 652025, 2013; in the data active = activation above about 50%; inconclusive = mostly about 30% to 49%
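Readout: EGFP and DsRed signals by fluorescent plate cytometry. Unstimulated transgenic mouse T cells received compound 60 min before antibody-bead stimulation, then incubated 18 h at 37 degrees C.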
Nrf2 activator: qHTS of Nrf2 Activators | AREc32 ARE-luciferase reporter (MCF7-derived line), luminescence, 24 h | Potency, µM (highest dose often 46.1 µM), usual class: activators | hit rate 0.31% among 410,000; note: nearly all actives have a fitted effect of over 65% in size
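Luminescent ARE reporter assay in AREc32_Fluc cells: overnight plating at 37 deg C, 24 hr compound incubation, Steady-Glo added, 30 min RT before reading.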
Nrf2 inh: Nrf2 qHTS screen for inhibitors; A549 ARE-Fluc reporter, luciferase luminescence, 18-24 h; Potency, µM (series often up to 46 µM), actives largely listed as inhibitors; hit rate 2.1% among 360,000; AID 504444, 2011; note: nearly all actives have a fitted effect of over 60% in size
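Nrf2 function is reported as luminescence of an ARE-controlled luciferase in A549 cells. Compounds were tested at several concentrations, and a CellTiter-Fluor read on the same wells flagged cytotoxicity.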
A549 tox: Nrf2 qHTS screen for inhibitors: counterscreen for cytotoxicity; A549 ARE-Fluc cells, CellTiter-Fluor viability, 18-24 h; Potency, µM (highest dose often 46 µM), usual class: inhibitors; hit rate 0.16% among 390,000
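A549 ARE-Fluc cells in 5% FBS OPTI-MEM, 5000 cells/well, rested 2 h then exposed to compounds in concentration-response for 18-24 h at 37 °C. Viability by CellTiter-Fluor fluorescence (Ex 405/Em 525) after 30 min; luciferase luminescence (BugLite, 15 min, RT) read afterwards.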
Large screens that a line does not name were inactive; ! = not active in a repeat. This is a sample that favours compounds with a hit; in the whole collection about 2.3% have one here. Unless noted, calls come from the whole dose curve; as a rule, active = well fitted curve in the direction sought with a large enough effect; inconclusive = small, poorly fitted or top-dose-only effect, or another doubt; inactive = no such curve, though single readings can be large; an effect the other way counts as inactive or inconclusive.

CCCCNC(=S)Nc1ccc([N+](=O)[O-])cc1	Nrf2 inh 18µM, A549 tox inconclusive
CC(C)c1ccc(Nc2nc(Nc3ccc(Cl)cc3)nc(N3CCOCC3)n2)cc1	none (no result: IL2 activator, Nrf2 activator)
CN(CC(=O)Nc1cccc(F)c1)CC(=O)Nc1cc(S(=O)(=O)N2CCOCC2)ccc1Cl	Nrf2 inh inconclusive
CCCC1=Nc2cc(C(=O)NCCCOC(C)C)ccc2Sc2ccccc21	Nrf2 inh 8.2µM, A549 tox inconclusive
Cc1cc(Sc2nnc(/N=C/N(C)C)s2)c2ccccc2n1	Nrf2 inh 7.31µM
COc1ccccc1Nc1ccc(NC(=O)c2cccc([N+](=O)[O-])c2C)cc1	Nrf2 inh 10.3µM
CC1CCN(Cc2c(C(=O)N/N=C/c3ccc(C(F)(F)F)cc3)nnn2-c2nonc2N)CC1	Nrf2 inh 25.9µM, A549 tox inconclusive
CCO[C@@H]1OC(C(=O)NCc2ccccc2)=C[C@H](c2ccc(C(F)(F)F)cc2)[C@H]1CCCO	Nrf2 inh 13µM, A549 tox 16µM
S=C(Nc1ccc(Oc2ccccc2)cc1)N1CCN(c2ccccn2)CC1	Nrf2 inh 16µM
CC(=O)c1ccc(C2CC34CNS(=O)(=O)C3CC2O4)cc1 (configuration not stated)	none (no result: IL2 activator, Nrf2 activator)
NC(=O)CN1C(=O)C2(SCC(=O)N2c2cccc(F)c2)c2ccccc21 (configuration not stated)	none (no result: IL2 activator)
COc1ccccc1CNC(=O)c1c(N)n(CCCN2CCOCC2)c2nc3ccccc3nc12	Nrf2 inh 18µM, A549 tox inconclusive
CN(C)c1ccc(-c2nc3ccccn3c2Nc2ccc3c(c2)OCCO3)cc1	Nrf2 inh inconclusive (no result: IL2 activator)
Cc1c(NS(=O)(=O)c2ccc3c(c2)OCCO3)cccc1-c1nc2cccnc2s1	Nrf2 inh 21µM
COc1ccccc1C(=O)COC(=O)c1ccccc1O	Nrf2 activator inconclusive
O=S(=O)(c1cc(F)ccc1F)N1CCN(c2ncnc3ccccc23)CC1	Nrf2 inh 12µM
O=S(=O)(NCc1ccc(Cl)cc1)c1ccc2[nH]c3c(c2c1)CCCC3	Nrf2 inh inconclusive (no result: IL2 activator)
Cc1noc(C)c1COc1ccccc1C(=O)NNC(=O)c1ccccc1F	Nrf2 activator 10µM
Cc1ccc(-n2nnnc2SCn2nnc3ccccc3c2=O)c(C)c1	Nrf2 inh 9.2µM, A549 tox inconclusive
Cc1noc(C)c1COc1ccccc1C(=O)N1CCN(S(=O)(=O)c2ccccc2Br)CC1	none
CCCOc1ccc(OC(=O)c2cn(-c3ccc(OC)cc3)c(=O)c3ccccc23)cc1	none (no result: IL2 activator, Nrf2 inh)
CCOc1ccc(Oc2nc(Nc3ccc(C)cc3)nc(N(C)C)n2)nn1	Nrf2 inh 20.6µM
O=C(Cc1ccc([N+](=O)[O-])cc1)N/N=C/c1ccc([N+](=O)[O-])o1	Nrf2 inh 21µM
Nc1nccc(/C=C/c2c(Cl)cccc2Cl)n1	Nrf2 activator 11µM
O=C(Nc1scc(-c2ccc(Br)cc2)c1C(=O)O)c1ccccc1F	Nrf2 inh 10.3µM
O=C(CCl)N1c2ccccc2SCC1c1ccccc1 (configuration not stated)	Nrf2 inh 25.9µM, A549 tox inconclusive
COc1ccc(/C=C/C(O)=C2/C(=O)N(C)C3(C)CC2c2ccccc2O3)cc1 (configuration not stated)	Nrf2 inh 29.1µM, A549 tox inconclusive
CSc1nn(Cc2ccc(Cl)cc2)c(N(C(C)=O)C(C)=O)c1S(=O)(=O)c1ccccc1	Nrf2 inh inconclusive (no result: IL2 activator)
COc1ccc(Cn2ncc3c4sc(C)cc4n(C)c3c2=O)cc1	none (no result: IL2 activator, Nrf2 activator)
CCN(CC)CCNC(=O)C(=O)Nc1c2c(nn1-c1ccc(F)cc1)CSC2	none (no result: IL2 activator, Nrf2 inh)
c1nc(N2CCN(Cc3ccc4c(c3)OCO4)CC2)c2[nH]cnc2n1	none
Cn1cc(C=O)c2cc(F)ccc21	none
CCOc1ccc(N(C)S(=O)(=O)c2ccc(C)c(C(=O)NCc3ccccc3OC)c2)cc1	Nrf2 inh 23.1µM
C#CC[N+](CC)(CC)CC#Cc1ccccc1	Nrf2 inh inconclusive
Cc1cc(Nc2cccc(C(F)(F)F)c2)nc2ccc(NC(=O)c3cccc(Cl)c3)cc12	Nrf2 inh 25.9µM, A549 tox 18.4µM (no result: IL2 activator)
CC(=O)N1c2ccc(S(=O)(=O)N3CCCC(C(=O)N4CCC(C)CC4)C3)cc2CC1C (configuration not stated)	Nrf2 inh 20.6µM
Cc1ccc(-n2nnnc2CNC(=O)c2cc(C(F)(F)F)cc(C(F)(F)F)c2)cc1C	none (no result: IL2 activator, Nrf2 inh)
CC1(C)OC2CC3C4CCC5=CC(=O)CCC5(C)C4(F)C(O)CC3(C)C2(C(=O)CO)O1 (configuration not stated)	Nrf2 inh 0.0052µM
CC1CCN(C(=O)C2CCN(C(=O)c3cc4sccc4n3Cc3ccc(F)cc3)CC2)CC1	none
CCOc1ccc(-c2cc(NC(=O)Nc3ccc(Cl)cc3)c(C(=O)OC)s2)cc1	Nrf2 inh inconclusive (no result: IL2 activator)
O=C(Nc1ccn(Cc2ccccc2F)n1)c1ccc(COc2cccc(Br)c2)cc1	Nrf2 inh inconclusive
Clc1cccc(CNc2cc(-c3ccccc3)nc3nncn23)c1	Nrf2 inh inconclusive (no result: IL2 activator)
CC1=Nc2cc(C(=O)NCCCOC(C)C)ccc2Sc2ccccc21	none
COc1ccc(CNS(=O)(=O)c2ccc(-n3cnnn3)c(C)c2)cc1	none
CCC1=C(OC(=O)N(CC)CC)N2C(=O)OC(=NCc3ccccc3)[C@]2(C)[C@H]2C1=CC[C@H]1C(=O)NC(=O)[C@H]12	Nrf2 inh 18.4µM
Cc1ccc(NC(=O)CN2CCc3cc4c(cc3C2)OCCCO4)cc1	none
O=C(NCc1cccnc1)C1CCC(c2ccc(Cl)cc2)CC1 (configuration not stated)	Nrf2 inh 23µM
Cc1ccc(NC(=O)c2cc(S(=O)(=O)N3CCCCC3)cs2)cc1	Nrf2 inh 8.2µM
C[C@@H]1CN([C@H](C)CO)C(=O)c2cc(NS(=O)(=O)c3ccc(F)cc3)ccc2O[C@@H]1CN(C)Cc1ccc(Cl)c(Cl)c1	Nrf2 inh 18µM, A549 tox 15µM
Cc1c(Cl)cccc1NC(=O)c1cc(-c2ccco2)on1	Nrf2 activator 12.6µM, Nrf2 inh inconclusive
O=C(C[C@H]1C[C@H](C(=O)N2CCCCC2)[C@@]2(CCc3ccccc3)c3[nH]c4cc(-c5ccco5)ccc4c3CCN2C1=O)NCCN1CCOCC1	none
Clc1ccc2c(NCc3cccs3)ncnc2c1	Nrf2 inh 16µM
CCC(=O)N1CCc2cc(CNC(=O)c3ccc(OC)cc3)ccc21	none (no result: IL2 activator, Nrf2 inh)
O=C(CNc1cccc2ccccc12)N/N=C/c1ccc([N+](=O)[O-])o1	Nrf2 inh 16µM, A549 tox inconclusive
Cc1csc(NC(=O)CCc2c(C)nc3cc(-c4ccc(Cl)cc4)nn3c2C)n1	Nrf2 inh 1.5µM
Cc1ccc(-c2nn3c(-c4ccc(C)cc4)nnc3c3ccccc23)cc1	none (no result: IL2 activator)
O=[S+]([O-])(/C=C/c1nc(Nc2cc(F)cc(F)c2)c2ncn(CC(F)F)c2n1)c1ccccc1	none (no result: IL2 activator, Nrf2 activator)
CC(C)(C)c1ccc(-c2nnc(SCCC#N)n2C2CCCC2)cc1	Nrf2 inh 21µM, A549 tox inconclusive
O=S(=O)(c1ccccc1Br)N1CCN(c2nc(-c3ccccc3)nc3ccccc23)CC1	none (no result: IL2 activator, Nrf2 activator)
Cc1ccc(Cc2nc(-c3ccncc3)no2)cc1	Nrf2 inh inconclusive
O=C(NC(=S)Nc1nc2c(s1)CCCC2)c1ccccc1	Nrf2 activator 2.5µM, Nrf2 inh inconclusive
CCOC(=O)Cc1ccc(NC(=O)N2CC(CC)Oc3ccccc32)cc1 (configuration not stated)	none (no result: IL2 activator)
O=C(C1CCC(Cn2c(=O)c3sccc3n(Cc3cccc(F)c3)c2=O)CC1)N1CCOCC1 (configuration not stated)	none (no result: IL2 activator)
C=CCn1c(SCc2ccc(C#N)cc2)nnc1-c1ccc(C)cc1	Nrf2 inh 21µM
CN1CC=C2C(C#N)=C(N)C(C#N)(C#N)[C@H](c3cccs3)[C@H]2C1	none
